According to PubChem BioAssay (EPA / NIEHS):
Inconclusive results are not listed. Calls of active or inactive are those of the source. How the source made its calls, unless noted: active means hit-call score of the fitted dose curve at least 0.9, where 1 is the maximum; inactive means score below 0.9.

How the values were obtained:
[1] = CCTE_Simmons_MITO_basal_resp_rate: CCTE's HepG2 Seahorse XF Respirometric Screening Assay at Basal Respiratory State, Simmons Lab (AID 2284001); conditions: actives raise or lower the signal
Summary of the method: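 HepG2 respirometry; 7-pt titration 125 nM–100 uM final; kinetic OCR at 6 min intervals for 72 min; n=3 biological, technical singles; DMSO baseline, gain or loss fit; fenpyroximate (decrease) and 2,4-DNP (increase) controls.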

[2] = CCTE_Simmons_MITO_max_resp_rate: CCTE's HepG2 Seahorse XF Respirometric Screening Assay at Maximal Respiratory State [uncoupled], Simmons Lab (AID 2284002); conditions: actives raise or lower the signal
Summary of the method: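 Maximal respiration in HepG2 cells is recorded as OCR by Seahorse XF following FCCP injection. Compounds span 125 nM–100 uM final; activity is called in either direction against DMSO.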

[3] = CCTE_Simmons_MITO_inhib_resp_rate: CCTE's HepG2 Seahorse XF Respirometric Screening Assay at Inhibited Respiratory State [full ETC block], Simmons Lab (AID 2284006); conditions: actives raise or lower the signal
Summary of the method: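 Compound injected onto HepG2 cells (125 nM–100 uM final, 7 points); FCCP then rotenone/antimycin A added. Oxygen consumption read every 6 min (3 min mix, 3 min measure) for 72 min. Inhibited-state OCR fitted against DMSO.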

[4] = CCTE_Harrill_HTTr_Viability_DMEM_6hr: (Pilot) CCTE's 6-hour Cell Viability Assessment for the High-Throughput Transcriptomics (HTTr) Platform, in MCF-7 cells cultured in DMEM + 10% fetal bovine serum, Harrill Lab (AID 2283973)
Summary of the method: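 MCF-7 cells in DMEM + 10% FBS, eight-point dilution series, 6 h exposure. Membrane integrity by propidium iodide exclusion with high-content imaging; bidirectional fit versus DMSO.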

[5] = CCTE_Harrill_HTTr_Viability_DMEM_12hr: (Pilot) CCTE's 12-hour Cell Viability Assessment for the High-Throughput Transcriptomics (HTTr) Platform, in MCF-7 cells cultured in DMEM + 10% fetal bovine serum, Harrill Lab (AID 2283974)
Summary of the method: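 MCF-7 cells in DMEM + 10% FBS exposed 12 h to an eight-point dilution series; membrane integrity scored by propidium iodide exclusion with high-content imaging, bidirectional fitting versus DMSO.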

[6] = CCTE_Harrill_HTTr_Viability_DMEM_24hr: (Pilot) CCTE's 24-hour Cell Viability Assessment for the High-Throughput Transcriptomics (HTTr) Platform, in MCF-7 cells cultured in DMEM + 10% fetal bovine serum, Harrill Lab (AID 2283975)
Summary of the method: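 MCF-7 cells in DMEM with 10% FBS exposed for 24 hours to an eight-point dilution series. Membrane integrity by propidium iodide exclusion with high content imaging; bidirectional fit against DMSO.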

[7] = CCTE_Harrill_HTTr_Viability_PRF_DMEM_6hr: (Pilot) CCTE's 6-hour Cell Viability Assessment for the High-Throughput Transcriptomics (HTTr) Platform, in MCF-7 cells cultured phenol red-free DMEM + 10% charcoal-stripped fetal bovine serum, Harrill Lab (AID 2283976)
Summary of the method: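 MCF-7 cells in phenol red-free DMEM with 10% charcoal-stripped FBS exposed 6 hours to an eight-point dilution series. Propidium iodide exclusion imaged; curves fitted bidirectionally against DMSO.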

[8] = CCTE_Harrill_HTTr_Viability_PRF_DMEM_12hr: (Pilot) CCTE's 12-hour Cell Viability Assessment for the High-Throughput Transcriptomics (HTTr) Platform, in MCF-7 cells cultured in phenol red-free DMEM + 10% charcoal-stripped fetal bovine serum, Harrill Lab (AID 2283977)
Summary of the method: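 MCF-7 cells in phenol red-free DMEM with 10% charcoal-stripped FBS exposed 12 hours to an eight-point dilution series. Viability assessed by high-content imaging of propidium iodide exclusion; bidirectional fit versus DMSO.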

[9] = TOX21_TR_RXR_BLA_Antagonist_Followup_viability: Viability Assessment in the Tox21 Thyroid Hormone Receptor beta Retinoid X Receptor alpha (RXRa) Antagonism Beta-lactamase (BLA) Follow-Up Assay (AID 2283979; active means hit-call score of the fitted dose curve at least 0.9, where 1 is the maximum)
Summary of the method: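 Follow-up compounds (11 concentrations, triplicate) were incubated 16 h at 37C/5% CO2 with HEK293T RXRa-bla cells seeded at 2,500/well in charcoal-stripped-serum medium. ATP content by CellTiter-Glo luminescence gave viability; curves fitted in both directions against DMSO.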

[10] = CCTE_Harrill_HTTr_Viability_PRF_DMEM_24hr: (Pilot) CCTE's 24-hour Cell Viability Assessment for the High-Throughput Transcriptomics (HTTr) Platform, in MCF-7 cells cultured in phenol red-free DMEM + 10% charcoal-stripped fetal bovine serum, Harrill Lab (AID 2283980)
Summary of the method: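 MCF-7 cells in phenol red-free DMEM with 10% charcoal-stripped FBS, eight-point dilution series, 24 h exposure. Membrane integrity by propidium iodide exclusion with high content imaging; bidirectional fit vs DMSO.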

[11] = CCTE_Harrill_HTTr_Apoptosis_DMEM_6hr: (Pilot) CCTE's 6-hour Apoptosis Assessment for the High-Throughput Transcriptomics (HTTr) Platform, in MCF-7 cells cultured in DMEM + 10% fetal bovine serum, Harrill Lab (AID 2283981)
Summary of the method: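 Caspase-3/7 activation read by high content imaging with CellEvent Caspase 3/7 Green in MCF-7 cells (DMEM + 10% FBS), 6 h after dosing; eight-point dilution series. Bidirectional fitting relative to DMSO baseline.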

[12] = CCTE_Harrill_HTTr_Apoptosis_DMEM_12hr: (Pilot) CCTE's 12-hour Apoptosis Assessment for the High-Throughput Transcriptomics (HTTr) Platform, in MCF-7 cells cultured in DMEM + 10% fetal bovine serum, Harrill Lab (AID 2283982)
Summary of the method: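 MCF-7 cells in DMEM + 10% FBS, exposed 12 h to an eight-point dilution series; caspase-3/7 activation imaged with CellEvent Green. Bidirectional fit versus DMSO.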

[13] = CCTE_Harrill_HTTr_Apoptosis_DMEM_24hr: (Pilot) CCTE's 24-hour Apoptosis Assessment for the High-Throughput Transcriptomics (HTTr) Platform, in MCF-7 cells cultured in DMEM + 10% fetal bovine serum, Harrill Lab (AID 2283983)
Summary of the method: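 MCF-7 cells in DMEM + 10% FBS, eight-point dilution series, 24 h exposure. Caspase-3/7 activation imaged by high-content imaging with CellEvent Caspase 3/7 Green. Bidirectional curve fitting against DMSO baseline.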

[14] = CCTE_Harrill_HTTr_Apoptosis_PRF_DMEM_6hr: (Pilot) CCTE's 6-hour Apoptosis Assessment for the High-Throughput Transcriptomics (HTTr) Platform, in MCF-7 cells cultured phenol red-free DMEM + 10% charcoal-stripped fetal bovine serum, Harrill Lab (AID 2283984)
Summary of the method: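 MCF-7 cells in phenol red-free DMEM + 10% charcoal-stripped FBS, eight-point dilution series, 6 h exposure. Caspase-3/7 activation imaged by high-content imaging with CellEvent Caspase 3/7 Green; bidirectional fit versus DMSO baseline.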

[15] = CCTE_Harrill_HTTr_Apoptosis_PRF_DMEM_12hr: (Pilot) CCTE's 12-hour Apoptosis Assessment for the High-Throughput Transcriptomics (HTTr) Platform, in MCF-7 cells cultured in phenol red-free DMEM + 10% charcoal-stripped fetal bovine serum, Harrill Lab (AID 2283985)
Summary of the method: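 MCF-7 cells in phenol red-free DMEM with 10% charcoal-stripped FBS, eight-point dilution series, 12 h exposure. Caspase-3/7 activation imaged by high content imaging with CellEvent Green reagent; bidirectional fit vs DMSO.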

[16] = CCTE_Harrill_HTTr_Apoptosis_PRF_DMEM_24hr: (Pilot) CCTE's 24-hour Apoptosis Assessment for the High-Throughput Transcriptomics (HTTr) Platform, in MCF-7 cells cultured in phenol red-free DMEM + 10% charcoal-stripped fetal bovine serum, Harrill Lab (AID 2283986)
Summary of the method: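 MCF-7 cells in phenol red-free DMEM with 10% charcoal-stripped FBS, exposed 24 h across an eight-point dilution series. Caspase-3/7 activation imaged with CellEvent Green by high content imaging; bidirectional fitting against DMSO.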

[17] = target: Nucleoli Translocation, AR (gene 367) (UniProt P10275); assay: UPITT_HCI_U2OS_AR_TIF2_Nucleoli_Antagonist: University of Pittsburgh U2OS Androgen Receptor-Transcriptional Intermediary Factor 2 (AR-TIF2) Antagonism High Content Imaging Assay for Nucleoli Translocation (AID 2283997; active means hit-call score of the fitted dose curve at least 0.9, where 1 is the maximum)
Nucleoli Translocation, AR (gene 367), sequence (P10275 whole entry, looked up): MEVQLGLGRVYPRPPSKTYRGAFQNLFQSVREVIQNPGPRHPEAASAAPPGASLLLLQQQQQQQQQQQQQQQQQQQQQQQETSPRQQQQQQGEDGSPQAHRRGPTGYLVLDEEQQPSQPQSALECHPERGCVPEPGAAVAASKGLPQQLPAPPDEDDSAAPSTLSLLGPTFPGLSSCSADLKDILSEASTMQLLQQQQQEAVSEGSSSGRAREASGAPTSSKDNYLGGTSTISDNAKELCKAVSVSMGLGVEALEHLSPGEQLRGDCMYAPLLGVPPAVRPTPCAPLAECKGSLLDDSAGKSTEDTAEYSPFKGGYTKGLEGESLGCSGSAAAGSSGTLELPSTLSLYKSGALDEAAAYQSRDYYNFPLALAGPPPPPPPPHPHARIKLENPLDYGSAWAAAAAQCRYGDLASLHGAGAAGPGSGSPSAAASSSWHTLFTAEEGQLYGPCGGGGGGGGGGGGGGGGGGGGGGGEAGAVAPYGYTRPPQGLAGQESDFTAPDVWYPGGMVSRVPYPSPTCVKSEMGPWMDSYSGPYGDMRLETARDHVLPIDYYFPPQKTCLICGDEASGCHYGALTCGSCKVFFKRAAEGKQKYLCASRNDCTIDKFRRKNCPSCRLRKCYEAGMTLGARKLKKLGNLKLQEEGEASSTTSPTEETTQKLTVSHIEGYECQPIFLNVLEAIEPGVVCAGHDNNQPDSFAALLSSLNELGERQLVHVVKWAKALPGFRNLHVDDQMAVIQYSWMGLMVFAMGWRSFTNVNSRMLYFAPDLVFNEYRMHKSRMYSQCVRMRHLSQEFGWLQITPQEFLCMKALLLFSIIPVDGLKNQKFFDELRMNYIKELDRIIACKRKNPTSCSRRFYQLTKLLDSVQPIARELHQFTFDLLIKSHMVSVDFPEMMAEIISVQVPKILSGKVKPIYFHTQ
Summary of the method: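 Measured quantity was AR-RFP fluorescence localized to nucleoli in engineered U2OS cells also bearing TIF2-GFP, acquired on automated high-content imagers. Primary testing used 20 uM compound; actives were confirmed in triplicate wells.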

[18] = target: Nucleoli Translocation, AR (gene 367) (UniProt P10275); assay: UPITT_HCI_U2OS_AR_TIF2_Nucleoli_Agonist: University of Pittsburgh U2OS Androgen Receptor-Transcriptional Intermediary Factor 2 (AR-TIF2) Agonism High Content Imaging Assay for Nucleoli Translocation (AID 2283998; active means hit-call score of the fitted dose curve at least 0.9, where 1 is the maximum)
Summary of the method: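 Red-tagged human androgen receptor co-expressed with GFP-tagged TIF2 serves as the binding reporter. Primary testing used 20 uM final (0.2% DMSO); follow-up dose response covered 0.195 to 50 uM final (0.5% DMSO).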

[19] = target: Ratio of Nucleoli Translocation and Cytoplasm, AR (gene 367) (UniProt P10275); assay: UPITT_HCI_U2OS_AR_TIF2_Nucleoli_Cytoplasm_Ratio_Agonist: University of Pittsburgh U2OS Androgen Receptor-Transcriptional Intermediary Factor 2 (AR-TIF2) Agonism High Content Imaging Assay for Ratio of Nucleoli Translocation and Cytoplasm (AID 2284000; active means hit-call score of the fitted dose curve at least 0.9, where 1 is the maximum;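 further: hits raise the red nucleolar to cytoplasm ratio above vehicle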)
Ratio of Nucleoli Translocation and Cytoplasm, AR (gene 367), sequence (P10275 whole entry, looked up): as above
Summary of the method: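 Read-out first: nucleolar-to-cytoplasm ratio of red (AR-RFP) signal, quantified by high-content imaging in U2OS cells co-expressing TIF2-GFP. Activity is scored as signal increase over DMSO. Single-point screening used 20 uM final (0.2% DMSO).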

Measured: AC50

OC(c1ccc(Cl)cc1)(c1cncnc1)c1ccccc1Cl (stereo unspecified)
inactive: [1] | [2] | [3]

CN(C)C(=S)SSC(=S)N(C)C
active: [6] 54.6 µM | [10] 46.7 µM | [13] 80.6 µM | [17] 12.6 µM
not listed: [1] | [2] | [3] | [19]
inactive: all other assays above

Oc1ccccc1-c1ccccc1
inactive: [1] | [2] | [3]

O=C(Nc1ccccc1)Nc1ccnc(Cl)c1
inactive: [19] | [3]
active: [18] 84.5 µM | [1] 72.3 µM | [2] 50 µM
